# Measurements as given in PubChem BioAssay (Tox21).
# A number with no mark means an inactive call. Results filed as inconclusive are left out. Entries that show only a call come without a potency. Activity calls are given as the source filed them. Unless noted, calls follow the shape of the dose curve; as a rule, active = well fitted curve in the direction sought with a large enough effect in the repeat runs; inconclusive = weak or mixed curves; inactive = no such curve, though single readings can be large; an effect the other way counts as inactive or inconclusive.
# Tests used:
# [1] = qHTS assay to identify small molecule agonists of the hypoxia (HIF-1) signaling pathway - cell viability counter screen (AID 1224844; calls by dose curve; also: nearly all actives have a fitted effect of over 50% in size)
# Outline: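 Multiplexed with the HRE beta-lactamase assay, this viability read used CellTiter-Glo luminescence (30 min, RT) on HRE-bla ME-180 cells treated 17 hrs with compounds in 0.5% dialyzed FBS medium.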
# [2] = qHTS assay to identify small molecule agonists of H2AX (AID 1224845; active = well fitted activation curve with a large enough effect in the signal ratio in the repeat runs, not every such curve was filed as active; the % refers to the signal ratio)
# Outline: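 Wild-type CHO-K1 cells plated overnight, then exposed 3 hr at 37C to compounds at 15 concentrations (0.76% DMSO). Lysed, then HTRF anti-pH2AX(S139)-cryptate/anti-H2AX-d2 detection after 24 hr at room temperature; emissions 665 and 620 nm.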
# [3] = qHTS assay to identify small molecule agonists of the hypoxia (HIF-1) signaling pathway (AID 1224846; active = well fitted activation curve with a large enough effect in the signal ratio in the repeat runs, not every such curve was filed as active; the % refers to the signal ratio)
# Outline: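 Hypoxia-pathway activation was scored as increased beta-lactamase from an HRE-controlled reporter in ME-180 cells; plated at 2,000 cells per well with 0.5% dialyzed FBS, they were exposed 17 hrs to compounds and then given CCF4-AM.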
# [4] = qHTS assay to identify small molecule agonists of H2AX - cell viability counter screen (AID 1224847; calls by dose curve; also: top concentration of the series differs between compounds; nearly all actives have a fitted effect of over 30% in size)
# Outline: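 Read-out: CellTiter-Glo luminescence, 30 min RT. Cells: wild-type CHO-K1, 1000/well, 10% FBS, plated overnight at 37C. Treatment: 15 concentrations, 3 hr, 37C, 0.76% DMSO.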
# [5] = qHTS assay to identify small molecule antagonists of the estrogen related receptor (ERR) signaling pathway from Tox21 library (AID 1224848); also: nearly all actives have a fitted effect of over 50% in size; also: potency is read from the fitted curve at half-maximal effect
# Outline: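 Screening used an ERR reporter line supplied by NTP, exposed for 18 h at 37 C to library compounds delivered in DMSO. Signal was luciferase luminescence developed with ONE-Glo at room temperature for 30 min.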
# [6] = qHTS RealTime-Glo MT Cell Viability Assay in HepG2 cells - 24 hour (AID 1224867); also: nearly all actives have a fitted effect of over 50% in size
# Outline: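 Cell number in HepG2 cultures estimated from NanoLuc luminescence generated by metabolic reduction of a prosubstrate by living cells. The homogeneous, nonlytic format allowed repeated reads at 0, 8, 16, 24, 32 and 40 h of compound exposure.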
# [7] = qHTS RealTime-Glo MT Cell Viability Assay in HEK293 cells - 32 hour (AID 1224868); also: top concentration of the series differs between compounds; nearly all actives have a fitted effect of over 50% in size
# Outline: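 Homogeneous bioluminescent viability format in HEK293 cells (600 cells/well). Following 5 h at 37 C/5% CO2, 23 nL compound was pintooled; the signal was measured repeatedly during 40 h incubation.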
# [8] = A CellTox Green Cytotoxicity Assay to monitor cytotoxicity in HEK293 cells - 0 hour (AID 1224869); also: nearly all actives have a fitted effect of over 50% in size
# Outline: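 Seeding of HEK293 cells together with cytotoxicity dye preceded a 5 h incubation at 37 C/5% CO2. Test compounds in DMSO were then added and fluorescence monitored across 40 h.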
# [9] = qHTS RealTime-Glo MT Cell Viability Assay in HepG2 cells - 40 hour (AID 1224870); also: nearly all actives have a fitted effect of over 50% in size
# Outline: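 HepG2 cells mixed with RealTime-Glo MT reagents (NanoLuc plus cell-permeant prosubstrate) were seeded at 600 cells/well, incubated 5 h at 37 C/5% CO2, then pinned with compounds in DMSO; nonlytic luminescence tracked viability during 40 h treatment.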
# [10] = qHTS assay to identify small molecule agonists of the estrogen related receptor (ERR) signaling pathway from Tox21 library (AID 1224849; calls by dose curve; also: nearly all actives have a fitted effect of over 15% in size); details: ERR reporter cell line, ONE-Glo luciferase, 18 h; at 92.4 µM (top of the series) unless noted
# Outline: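 Six hours post-seeding at 37 C/5% CO2, ERR cells receive DMSO-solubilised compounds; after 18 h at 37 C, ONE-Glo reagent is applied and luminescence recorded.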
smiles,measurement,setting,value
COc1cc(CC(C)N)cc(OC)c1OC (centres undefined),Potency,[1],inactive
same,outcome,[2],inactive
same,outcome,[3],inactive
same,Potency,[4],inactive
same,Potency,[5],inactive
same,Potency,[6],inactive
same,Potency,[7],inactive
same,outcome,[8],inactive
same,Potency,[9],inactive
NC1(c2ccccc2)CCCCC1,Potency,[1],inactive
same,outcome,[2],inactive
same,outcome,[3],inactive
same,Potency,[4],inactive
same,Potency,[6],inactive
same,Potency,[7],inactive
same,outcome,[8],inactive
same,Potency,[9],inactive
CCC(CC)(CNC(=O)CCCO)c1cccc(OC)c1,Potency,[1],inactive
same,outcome,[2],inactive
same,outcome,[3],inactive
same,Potency,[4],inactive
same,Potency,[5],inactive
same,Potency,[6],inactive
same,outcome,[8],inactive
same,Potency,[9],inactive
CC(C)[C@]12CC(=O)[C@H](C)[C@H]1C2,Potency,[1],inactive
same,outcome,[2],inactive
same,outcome,[3],inactive
same,Potency,[4],inactive
same,Potency,[6],inactive
same,Potency,[7],inactive
same,outcome,[8],inactive
same,Potency,[9],inactive
O=P(O)(O)CN(CP(=O)(O)O)CP(=O)(O)O,Potency,[1],inactive
same,outcome,[2],inactive
same,outcome,[3],inactive
same,Potency,[4],inactive
same,Potency,[6],inactive
NNCc1ccccc1,Potency,[1],inactive
same,outcome,[2],inactive
same,outcome,[3],inactive
same,Potency,[4],inactive
same,Potency,[6],inactive
CN1COCN(Cc2cnc(Cl)s2)/C1=N\[N+](=O)[O-],Potency,[1],inactive
same,outcome,[2],inactive
same,outcome,[3],inactive
same,Potency,[4],inactive
same,Potency,[6],inactive
same,Potency,[7],inactive
same,outcome,[8],inactive
O=CCCl,Potency,[1],inactive
same,outcome,[2],inactive
same,outcome,[3],inactive
same,Potency,[4],inactive
same,Potency,[6],inactive
same,Potency,[7],inactive
same,outcome,[8],inactive
same,Potency,[9],inactive
COc1ccc(C=O)cc1O,Potency,[1],inactive
same,outcome,[2],inactive
same,outcome,[3],inactive
same,Potency,[4],inactive
same,Potency,[5],inactive
same,Potency,[6],inactive
same,Potency,[7],inactive
same,Potency,[9],inactive
C=CCC1(C(C)CC)C(=O)NC(=O)NC1=O (centres undefined),Potency,[1],inactive
same,outcome,[2],inactive
same,outcome,[3],inactive
same,Potency,[4],inactive
same,Potency,[6],inactive
same,Potency,[7],inactive
same,outcome,[8],inactive
Cl/C=C/CCl,Potency,[1],inactive
same,outcome,[2],inactive
same,outcome,[3],inactive
same,Potency,[4],inactive
same,Potency,[5],inactive
same,Potency,[6],inactive
same,Potency,[7],inactive
same,outcome,[8],inactive
same,Potency,[9],inactive
C[C@H](CN1CCOCC1)C(C(=O)N1CCCC1)(c1ccccc1)c1ccccc1,Potency,[1],inactive
same,outcome,[2],inactive
same,outcome,[3],inactive
same,Potency,[4],inactive
same,Potency,[5],66.3 µM (active)
same,Potency,[6],inactive
same,outcome,[8],inactive
CNC(=O)NC(O)C(Cl)(Cl)Cl (centres undefined),Potency,[1],inactive
same,outcome,[2],inactive
same,outcome,[3],inactive
same,Potency,[4],inactive
same,Potency,[6],inactive
Cc1cccc2sc3nncn3c12,Potency,[1],inactive
same,outcome,[2],inactive
same,outcome,[3],inactive
same,Potency,[4],inactive
same,Potency,[6],inactive
same,Potency,[7],inactive
same,outcome,[8],inactive
same,Potency,[9],inactive
BrCc1ccc(Br)cc1,Potency,[1],inactive
same,outcome,[2],inactive
same,outcome,[3],inactive
same,Potency,[4],inactive
same,Potency,[6],inactive
same,Potency,[7],inactive
same,outcome,[8],inactive
O=C1CCCCC1Cl (centres undefined),Potency,[1],inactive
same,outcome,[2],inactive
same,outcome,[3],inactive
same,Potency,[4],inactive
same,Potency,[6],inactive
same,Potency,[7],inactive
same,outcome,[8],inactive
CCC1(c2ccccc2)C(=O)N(COC)C(=O)N(COC)C1=O,Potency,[1],inactive
same,outcome,[2],inactive
same,outcome,[3],inactive
same,Potency,[4],inactive
same,Potency,[5],inactive
same,Potency,[6],inactive
same,Potency,[7],inactive
same,outcome,[8],inactive
same,Potency,[9],inactive
C[C@]12C=CC(=O)C=C1CC[C@@H]1[C@@H]2CC[C@@]2(C)[C@H]1CC[C@]2(C)O,Potency,[1],inactive
same,outcome,[2],inactive
same,outcome,[3],inactive
same,Potency,[4],inactive
same,"activity change, positive = activation",[10],-17.6% [at 42.5 µM]
same,Potency,[6],inactive
same,Potency,[7],inactive
same,outcome,[8],inactive
same,Potency,[9],inactive
CCOC(=O)Nc1cccc(OC(=O)Nc2ccccc2)c1,Potency,[1],inactive
same,outcome,[2],inactive
same,outcome,[3],inactive
same,Potency,[4],inactive
same,Potency,[6],inactive
same,Potency,[7],inactive
same,outcome,[8],inactive
same,Potency,[9],inactive
C=CCCC#N,Potency,[1],inactive
same,outcome,[2],inactive
same,outcome,[3],inactive
same,Potency,[4],inactive
same,Potency,[6],inactive
same,Potency,[7],inactive
same,outcome,[8],inactive
same,Potency,[9],inactive
CC(C)C(C)(N)C#N (centres undefined),Potency,[1],inactive
same,outcome,[2],inactive
same,outcome,[3],inactive
same,Potency,[4],inactive
same,Potency,[6],inactive
same,Potency,[7],inactive
same,outcome,[8],inactive
same,Potency,[9],inactive
CCOC(=O)C(Cl)Cc1cc(-n2nc(C)n(C(F)F)c2=O)c(F)cc1Cl (centres undefined),Potency,[1],inactive
same,outcome,[2],inactive
same,outcome,[3],inactive
same,Potency,[4],inactive
same,Potency,[6],inactive
same,Potency,[7],inactive
same,outcome,[8],inactive
same,Potency,[9],inactive
[O-][Br+2]([O-])O,Potency,[1],inactive
same,outcome,[2],inactive
same,outcome,[3],inactive
same,Potency,[4],inactive
same,Potency,[6],inactive
same,Potency,[7],inactive
same,outcome,[8],inactive
same,Potency,[9],inactive
CCOP(=O)(CN(CCO)CCO)OCC,Potency,[1],inactive
same,outcome,[2],inactive
same,outcome,[3],inactive
same,Potency,[4],inactive
same,Potency,[6],inactive
same,Potency,[7],inactive
same,outcome,[8],inactive
same,Potency,[9],inactive
CON(C)C(=O)Nc1ccc(Br)cc1,Potency,[1],inactive
same,outcome,[2],inactive
same,outcome,[3],inactive
same,Potency,[4],inactive
same,Potency,[6],inactive
same,Potency,[7],inactive
same,outcome,[8],inactive
same,Potency,[9],inactive
CCCCCCC(=O)CCCCCC/C=C/C[C@@H](O)[C@H](O)[C@@](N)(CO)C(=O)O,"activity change, negative = cytotoxicity",[1],0.46% [at 15.8 µM]
same,activation (H2AX phosphorylation),[2],-0.061% [at 31.6 µM]
same,activation,[3],-0.0517% [at 15.8 µM]
same,"activity change, negative = cytotoxicity",[4],-0.19% [at 31.6 µM]
same,"activity change, negative = cytotoxicity",[6],0.745% [at 15.8 µM]
same,"activity change, negative = cytotoxic",[7],2.61% [at 15.8 µM]
same,cytotoxicity,[8],0.947% [at 15.8 µM]
same,"activity change, negative = cytotoxic",[9],0.839% [at 15.8 µM]
CC(Cc1ccccc1)NCCCCl (centres undefined),Potency,[1],inactive
same,outcome,[2],inactive
same,outcome,[3],inactive
same,Potency,[4],inactive
same,Potency,[6],inactive
same,Potency,[7],inactive
same,Potency,[9],inactive
BrCC1CO1 (centres undefined),Potency,[1],inactive
same,outcome,[2],inactive
same,outcome,[3],inactive
same,Potency,[4],inactive
same,Potency,[6],inactive
same,Potency,[7],inactive
same,outcome,[8],inactive
same,Potency,[9],inactive
ClCOCCl,Potency,[1],inactive
same,outcome,[2],inactive
same,outcome,[3],inactive
same,Potency,[4],inactive
same,Potency,[6],inactive
same,Potency,[7],inactive
same,outcome,[8],inactive
same,Potency,[9],inactive
ClCCCCCCCl,Potency,[1],inactive
same,outcome,[2],inactive
same,outcome,[3],inactive
same,Potency,[4],inactive
same,Potency,[6],inactive
same,Potency,[7],inactive
same,outcome,[8],inactive
same,Potency,[9],inactive
